Measured values reported in PubChem BioAssay AID463195 (Sanford-Burnham Center for Chemical Genomics, 2010).
Screen size: about 330,000 compounds; about 4,600 (1.4%) were called active.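 How the source made its calls: active means inhibition of 40% or more at the single tested concentration; inactive means the rest.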 What follows is part of a selection rich in actives, with near analogues and random picks from the rest.

assay: wild-type TIM10 yeast growth inhibition – luminescence, uHTS, counter-screen for tim10-1 yeast inhibitor project, primary screen (AID 463195);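 further: wild-type TIM10 isogenic control strain grown at permissive 25 °C; 0% = DMSO yeast wells and 100% = minimal medium wells without yeast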; conditions: S. cerevisiae TIM10 strain growth, BacTiter-Glo luminescence, 24 h; at 10 µM; stronger effect = higher value

| SMILES | inhibition |
| --- | --- |
| CCOC(=O)c1cnc2ccc(F)cc2c1Nc1ccc2c(c1)OCCO2 | 37.4% (inactive) |
| COc1cccc(NC(=S)N(CCc2c(C)[nH]c3ccccc23)Cc2ccco2)c1 | 15.9% (inactive) |
| COc1ccc(OCC(=O)Nc2ccc(NC(=O)c3ccco3)c(C)c2)cc1 | -13.8% (inactive) |
| COC(=O)c1onc(-c2c(OC)cc(OC)cc2OC)c1C(=O)OC | 6.8% (inactive) |
| CCOCCCNC(=O)c1cn(CC(C)C)c(=O)c2c1c1ccccc1n2C | 3.76% (inactive) |
| Cc1cc(C)cc(NC(=O)C(OC(=O)c2ccc(O)cc2)c2ccccc2)c1 (centres undefined) | 9.95% (inactive) |
| Fc1cccc(Cl)c1CSc1ccc(-c2ccco2)nn1 | 46.6% (active) |
| CC(=O)Nc1ccccc1OC(=O)N1CCOCC1 | -16.6% (inactive) |
| COC(=O)CNC(=O)C(CCSC)NC(C)=O (centres undefined) | -26.2% (inactive) |
| COc1ccc(/C(N)=N/OC(=O)Oc2ccccc2)cc1 | 2.38% (inactive) |
| CC1=C(C(=O)Nc2cc(C)ccn2)C(c2cnn(C)c2)C2=C(CC(c3ccccc3)CC2=O)N1 (centres undefined) | 6.51% (inactive) |
| Cc1cccc([C@@H]2[C@@H]3C(=O)N(Cc4ccccc4)C(=O)[C@@H]3[C@]3(C)C(=O)N(c4ccc(Br)cc4)C(=O)N23)c1 | 4.22% (inactive) |
| CCOC(=O)c1ccc(N2C(=O)CC(N3CC(C)OC(C)C3)C2=O)cc1 (centres undefined) | 8.24% (inactive) |
| CN1C(=O)/C(=N/OC(=O)c2ccccc2Br)c2ccccc21 | 68.9% (active) |
| Oc1cccc2ccc(/C=C/c3ccc(Br)s3)nc12 | 15.2% (inactive) |
| CC(C)(C)c1ccc(CN2C(=O)c3ccccc3S2(=O)=O)cc1 | 11% (inactive) |
| CCOCCCN1C(=O)C2C(C(=O)Nc3ccc(OCC)cc3)C3C=CC2(O3)C1C(=O)NC1CCCCC1 (centres undefined) | 5.11% (inactive) |
| CCc1cccc(NC(=O)C2CCCN(S(=O)(=O)c3ccc4[nH]c(=O)ccc4c3)C2)c1 (centres undefined) | -4.86% (inactive) |
| COc1ccc(C(=O)C[n+]2ccc(N)c(C)c2C)cc1 | -13.7% (inactive) |
| COc1ccccc1C(=O)CSc1cccc[n+]1[O-] | -4.59% (inactive) |
| CCc1ccc(OCC(=O)NCC(c2ccc(Cl)cc2)N2CCCCC2)cc1 (centres undefined) | 42.7% (active) |
| O=C(Nc1ccc(NC(=O)c2cccs2)cc1)c1ccc2ccccc2c1 | -15.3% (inactive) |
| CCc1cc2cc(OC)ccc2nc1SCC(=O)Nc1cc(OC)c(OC)cc1C(=O)O | 11.1% (inactive) |
| CC1CC(=O)Nc2ccccc2N1S(=O)(=O)c1cccs1 (centres undefined) | 5.91% (inactive) |

| SMILES | inhibition |
| --- | --- |
| Oc1c(Cl)cc(Cl)cc1/C=N/c1ncn[nH]1 | 23.9% (inactive) |
| CCCCn1nc(C(=O)Nc2ccc(S(=O)(=O)Nc3ncccn3)cc2)c2ccccc2c1=O | 6.41% (inactive) |
| Cc1ccc(C(=O)N2CC(=O)Nc3ccc(F)cc3C2c2ccc(F)cc2)cc1 (centres undefined) | 20.6% (inactive) |
| CC1CC2=C(CC1/C=N/NC(N)=S)C(C)(C)CCC2 (centres undefined) | 13.8% (inactive) |
| COc1ccccc1/C=C/C(=O)NC1CC2CCC1C2 (centres undefined) | 18.9% (inactive) |
| Cc1c(/C=N\NC(=O)c2cc3ccccc3o2)c2ccccc2n1C | 8.19% (inactive) |
| O=C(Oc1c(-c2ccco2)oc2ccccc2c1=O)c1cccnc1 | 63.5% (active) |
| CCOc1ccccc1/C=c1\sc2nc(-c3ccco3)nn2c1=O | 45% (active) |
| COc1ccc(NS(=O)(=O)c2ccc(F)cc2F)cn1 | -5.52% (inactive) |
| O=C(Nc1ccc(F)cc1)c1cc2c(s1)CCCC2 | 14% (inactive) |
| O=C(CNC(=O)c1cccs1)N/N=C/c1cccc(Br)c1 | 18.4% (inactive) |
| CCN1CCN(c2ccc(NC(=O)c3cnccn3)cc2)CC1 | -4.6% (inactive) |
| CC(Sc1nnc2c(n1)C1CCC2(C)C1(C)C)C(=O)Nc1ccccc1 (centres undefined) | 14.6% (inactive) |
| COc1cc2cc(CN(CCN3CCCC3)C(=O)Nc3ccccc3Cl)c(=O)[nH]c2cc1OC | 1.82% (inactive) |
| CCOC(=O)CNC(=O)CSc1ncccc1-c1nc2ccccc2[nH]1 | 97.9% (active) |
| Cc1ccc(-c2noc(C3CCCN(C(=O)c4cccc(Cl)c4)C3)n2)o1 (centres undefined) | -12.1% (inactive) |
| CCOC(=O)/C(C#N)=C\c1c(C)cc(C)c(COC(C)=O)c1C | 19% (inactive) |
| COc1ccc(C(CNC(=O)COc2ccccc2OC)N2CCCCC2)cc1 (centres undefined) | 0.651% (inactive) |
| C/C(=N\Nc1ccc([N+](=O)[O-])cc1)c1ccc(-n2nncc2C(C)(C)C)cc1 | 8.53% (inactive) |
| CCN(CC(=O)NC(C)C)C(=O)CCNC(=O)c1ccc(Cl)cc1 | 10.6% (inactive) |
| O=C(Nc1cccc(O)c1)c1ccc(C(=O)c2ccccc2)o1 | 30.4% (inactive) |
| O=C1OCCN1C(=O)[C@H]1[C@H](c2ccccc2)C(c2ccc(F)cc2)=NN1c1ccccc1 | 13.6% (inactive) |
| COc1cccc(OCC(O)CNC(=O)c2oc3c(C)c(C)ccc3c2C)c1 (centres undefined) | -2.72% (inactive) |
| CCc1ccc(-n2c(=S)sc3c(=O)n(-c4ccccc4OC)c(=S)[nH]c32)cc1 | -1.05% (inactive) |

| SMILES | inhibition |
| --- | --- |
| O=c1oc(-c2ccccc2NS(=O)(=O)c2ccc(Cl)cc2)nc2ccccc12 | 59.4% (active) |
| O=C(O)c1ccccc1N=N/C(=N/Nc1cc(S(=O)(=O)O)ccc1O)c1ccccc1 | 0.626% (inactive) |
| COc1cc2ccccc2cc1C(=O)N1CCOCC1 | 5.86% (inactive) |
| O=C(Oc1ccc(C(=S)N2CCOCC2)cc1)c1ccc(F)cc1 | 7.76% (inactive) |
| CCc1ccc2c(c1)C1(NN=C(c3ccccc3)S1)C(=O)N2 (centres undefined) | 41.4% (active) |
| CC(C)(C)c1cc(C(=O)N/N=C/c2ccc([N+](=O)[O-])s2)n[nH]1 | 22% (inactive) |
| Cc1ccc(-c2noc(CCC(=O)Nc3ccccc3N3CCN(C)CC3)n2)cc1 | 10.4% (inactive) |
| O=C(CCN1CCc2ccccc2C(O)(c2ccccc2)C1)c1ccc2c(c1)OCCO2 (centres undefined) | 47.8% (active) |
| O=C(Nc1nnc(SCc2c(Cl)cccc2Cl)s1)C1CCCO1 (centres undefined) | 43% (active) |
| O=C(ON=C1CCN(S(=O)(=O)c2ccccc2)CC1)c1ccc(Cl)cc1 | 48% (active) |
| C=CCC(CC=C)(C(N)=O)c1ccccc1 | 1.01% (inactive) |
| Cc1ccc2nc(N(CCN(C)C)C(=O)C3=COCCO3)sc2c1 | 53.1% (active) |
| Cc1ccc(Nc2nc(C)cc(C)c2C(N)=O)cc1 | 6.89% (inactive) |
| C=CS(=O)c1sc(Cl)c(N2CCOCC2)c1[N+](=O)[O-] (centres undefined) | 67.8% (active) |
| CC(=O)c1ccc(NC(=S)NC(=O)CC(C)C)cc1 | 28.8% (inactive) |
| CSCCC(NC(=O)COc1ccccc1)C(=O)OCCOc1ccc(F)cc1 (centres undefined) | -0.639% (inactive) |
| COc1ccc(C2=NS(=O)(=O)N(C)C(C(=O)NC(C)c3ccccc3)=C2)cc1 (centres undefined) | -4.03% (inactive) |
| COc1ccc(CN(C(=O)CSc2nnc(-c3ccc(OC)c(OC)c3)o2)c2ccc(F)cc2)cc1 | 40.5% (active) |
| Cc1nnc(SCc2ccc(C(=O)c3ccc(Cl)cc3)o2)n1-c1ccccc1 | 7.12% (inactive) |
| CN(c1ccc(OCC(=O)O)cc1)S(=O)(=O)c1ccc2ccccc2c1 | -10.2% (inactive) |
| O=C(CCCN1C(=O)CCC1=O)Nc1ccc(Cl)c(C(F)(F)F)c1 | -0.757% (inactive) |
| CN(CC(=O)NC(=O)Nc1ccccc1F)Cc1ccccc1 | 2.75% (inactive) |
| O=C1c2ccccc2C(=O)c2c1cccc2N1CCN(C/C=C/c2ccccc2)CC1 | 38.5% (inactive) |
| CC1CN(C(=S)Nc2ccc(S(N)(=O)=O)cc2)CC(C)O1 (centres undefined) | 2.19% (inactive) |

| SMILES | inhibition |
| --- | --- |
| COc1cccc(NC(C)=[N+](C)CCNS(=O)(=O)c2ccc(Cl)cc2)c1 | -4.11% (inactive) |
| Cc1cc(C)nc(SCc2ccccc2C#N)n1 | 14.7% (inactive) |
| COc1ccc(OC)c2sc(NC(=O)C3COc4ccccc4O3)nc12 (centres undefined) | 43.3% (active) |
| COc1ccc(NC(=O)/C(Cl)=C(/Cl)S(=O)Cc2ccc(C)cc2)cn1 (centres undefined) | 57.6% (active) |
| CCC12CN3CC(CC)(CN(C1)C31C(=O)N(C)c3ccc(C)cc31)C2=O (centres undefined) | -4.81% (inactive) |
| O=C(OCC(=O)N(CCc1ccccc1)Cc1ccccc1)c1ccccc1[N+](=O)[O-] | 6.8% (inactive) |
| CCOC(=O)CNC(=O)CSc1ccc2nnc(-c3cccnc3)n2n1 | -17.7% (inactive) |
| O=C(OCCO)c1cc(Cl)c(C(=O)OCCO)cc1Cl | -2.48% (inactive) |
| COC(=O)c1cc(=O)n(-c2c(Cl)cc(C(F)(F)F)cc2Cl)[nH]1 | -4.96% (inactive) |
| COc1ccccc1NC(=O)CSc1nnc(Cn2nnc(-c3ccccc3)n2)n1-c1ccccc1 | 6.08% (inactive) |
| CC(C)(C)N(CC#CCC(O)(c1ccccc1)C1CCCC1)CCO (centres undefined) | 0.266% (inactive) |
| COC(=O)c1c(NC(=O)CSc2nncs2)sc2c1CCCCC2 | 43.7% (active) |
| O=C(NCc1ccc2c(c1)OCO2)c1c(O)nc2sccn2c1=O | 45% (active) |
| Cc1[nH]c2ccccc2c1/C=C(/C#N)C(=O)NC(C)C | 17.7% (inactive) |
| CC(=O)c1ccc(N2CCN(C(=O)c3ccc(Cl)c(S(=O)(=O)NC4CC4)c3)CC2)c(F)c1 | -5.83% (inactive) |
| CN(CC(=O)NCCc1ccccc1)S(=O)(=O)c1cnc[nH]1 | -7.58% (inactive) |
| O=C(OCC(=O)c1cccs1)c1ccc([N+](=O)[O-])o1 | 14.1% (inactive) |
| CC(=O)c1ccc(Oc2cc(C)nc(-n3nc(C)cc3C)n2)cc1 | 17.9% (inactive) |
| O=C(Nc1ccc(-c2csc(Nc3cccc(C(F)(F)F)c3)n2)cc1)c1cccc(C(F)(F)F)c1 | 14.2% (inactive) |
| COc1ccc(C(=O)Nc2ccccc2C(=O)N/N=C/c2ccccc2OC)cc1 | 64.2% (active) |
| O=C1CC(N2CCN(c3ccc(F)cc3)CC2)C(=O)N1c1ccccc1 (centres undefined) | -7.52% (inactive) |
| C/C(=N\NC(=O)C(N)=O)c1ccc2c(c1)OCCO2 | 9.07% (inactive) |
